Compounds without any hit were thinned out: in the full panel of roughly 83,000, 20% have a hit.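 Interpretation: 100, growth as untreated; towards 0, rising growth inhibition; 0, no net growth; 0 to -100, cell death. Compounds scoring below 10 were considered active.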 Unmarked numbers belong to inactive results. The source made the active and inactive calls.
What was measured:
Assay in all cases: NCI-60 one-dose screen, 48 h (100 = growth as untreated, 0 = no growth, -100 = all killed)
Conditions in all cases: 10 µM unless noted
[1] = tested on: T-47D breast
[2] = tested on: BT-549 breast
[3] = tested on: MDA-MB-435 melanoma
[4] = tested on: SW-620 colon
[5] = tested on: MCF7 breast
[6] = tested on: HCT-116 colon
[7] = tested on: HCC-2998 colon
[8] = tested on: KM12 colon

## CC(=O)Cc1nsc(NC(=O)c2ccoc2COc2ccccc2)n1
[1]
  growth: 105%
[2]
  growth: 94%
[3]
  growth: 107%
[4]
  growth: 105%
[5]
  growth: 98.2%
[6]
  growth: 98%
[7]
  growth: 103%
[8]
  growth: 100%

## CC(C)=CCC[C@](C)(O)[C@H]1CC[C@]2(C)[C@@H]1CC[C@@H]1[C@@]3(C)C/C(=C/c4ccc(Br)cc4)C(=O)C(C)(C)[C@@H]3CC[C@]12C
[1]
  growth: 64.3%
[2]
  growth: 95.4%
[3]
  growth: 95.3%
[4]
  growth: 82.2%
[5]
  growth: 82.2%
[6]
  growth: 66.5%
[7]
  growth: 92%
[8]
  growth: 94.9%

## Cc1nn(-c2ccc(Br)cc2)c2nc3[nH]c(=O)[nH]c(=O)c3nc12
[1]
  growth: 102%
[2]
  growth: 94.2%
[3]
  growth: 99.1%
[4]
  growth: 103%
[5]
  growth: 93.4%
[6]
  growth: 98.3%
[7]
  growth: 114%
[8]
  growth: 103%

## Cn1c2c(c3ccc(Cl)cc31)-n1cccc1C2=O
[1]
  growth: 95.2%
[2]
  growth: 92.6%
[3]
  growth: 112%
[4]
  growth: 93.7%
[5]
  growth: 74.2%
[6]
  growth: 76.9%
[7]
  growth: 101%
[8]
  growth: 100%

## Cc1ccc(Cc2cnc(NC(=O)/C=C/c3cccc(C)c3)s2)cc1
[1]
  growth: 39.8%
[2]
  growth: -5.4% (active)
[3]
  growth: -44.7% (active)
[4]
  growth: 17%
[5]
  growth: 14.6%
[6]
  growth: 2.53% (active)
[7]
  growth: 12.4%
[8]
  growth: 16.1%

## CCCCC[C@H]1CC=C2C(=O)C(Cl)=C[C@@H]2CC=CCCCC(=O)O[C@@H](CCCCC)CC=C2C(=O)C(Cl)=C[C@@H]2CC=CCCCC(=O)O[C@@H](CCCCC)CC=C2C(=O)C(Cl)=C[C@@H]2CC=CCCCC(=O)O1
[1]
  growth: 61% [8 µM]
[2]
  growth: 67.6% [8 µM]
[3]
  growth: 25.1% [8 µM]
[4]
  growth: 16.5% [8 µM]
[5]
  growth: 29.9% [8 µM]
[6]
  growth: 11.4% [8 µM]
[7]
  growth: 99.1% [8 µM]
[8]
  growth: 91.2% [8 µM]

## CCCCC[C@H]1CC=C2C(=O)C=C[C@@H]2CC=CCCCC(=O)O[C@@H](CCCCC)CC=C2C(=O)C=C[C@@H]2CC=CCCCC(=O)O[C@@H](CCCCC)CC=C2C(=O)C=C[C@@H]2CC=CCCCC(=O)O1
[1]
  growth: -10.2% [8.75 µM] (active)
[2]
  growth: -37.7% [8.75 µM] (active)
[3]
  growth: -31.8% [8.75 µM] (active)
[4]
  growth: 2.25% [8.75 µM] (active)
[5]
  growth: 5.55% [8.75 µM] (active)
[6]
  growth: -89.8% [8.75 µM] (active)
[7]
  growth: -38.7% [8.75 µM] (active)
[8]
  growth: -41% [8.75 µM] (active)

## COc1ccc(OC)c(-c2c(C#N)c(-c3ccco3)nc3c2c(-c2ccccc2)nn3-c2ccccc2)c1
[1]
  growth: 84%
[2]
  growth: 108%
[3]
  growth: 106%
[4]
  growth: 95.8%
[5]
  growth: 94.7%
[6]
  growth: 87.8%
[7]
  growth: 105%
[8]
  growth: 106%

## O=C1c2ccccc2NC(c2cn(-c3ccccc3)nc2-c2cccnc2)N1Cc1ccccc1 (stereo not given)
[1]
  growth: 75%
[2]
  growth: 105%
[3]
  growth: 108%
[4]
  growth: 105%
[5]
  growth: 89.3%
[6]
  growth: 95.5%
[7]
  growth: 97.2%
[8]
  growth: 91.5%

## CCCCN1CCCCn2c1nc1c2c(=O)n(C)c(=O)n1C
[1]
  growth: 107%
[2]
  growth: 108%
[3]
  growth: 107%
[4]
  growth: 102%
[5]
  growth: 103%
[6]
  growth: 104%
[7]
  growth: 95.9%
[8]
  growth: 101%

## Cc1ccc(-c2ccc(/C=C(\C#N)c3nc(-c4ccco4)cs3)o2)cc1
[1]
  growth: -22.8% (active)
[2]
  growth: 103%
[3]
  growth: 98.6%
[4]
  growth: 99.8%
[5]
  growth: 14.5%
[6]
  growth: 98%
[7]
  growth: 54.8%
[8]
  growth: 61.2%

## COc1ccc(C2(Cl)c3ccccc3N(c3ccccc3)c3ccccc32)cc1
[1]
  growth: 5.67% (active)
[2]
  growth: 11.3%
[3]
  growth: -60.9% (active)
[4]
  growth: 0.491% (active)
[5]
  growth: -6.13% (active)
[6]
  growth: -37.7% (active)
[7]
  growth: -15.6% (active)
[8]
  growth: 6.64% (active)

## CC(=O)Nc1cc(F)cc(C(F)(F)F)c1Cl
[1]
  growth: 96.7%
[2]
  growth: 95.8%
[3]
  growth: 99.3%
[4]
  growth: 95.2%
[5]
  growth: 91.5%
[6]
  growth: 94.1%
[7]
  growth: 98.4%
[8]
  growth: 96.3%

## Nc1c(C(=O)Nc2cccc(Br)c2)sc2nc3c(cc12)C(=O)CCC3
[1]
  growth: 30%
[2]
  growth: 57.8%
[3]
  growth: -53.3% (active)
[4]
  growth: 25%
[5]
  growth: 22.1%
[6]
  growth: 33.4%
[7]
  growth: 38.2%
[8]
  growth: 18.6%

## COc1ccc(C2c3ccccc3NC(=O)N2C2CCN(C)CC2)c(OC)c1 (stereo not given)
[1]
  growth: 100%
[2]
  growth: 107%
[3]
  growth: 72%
[4]
  growth: 101%
[5]
  growth: 78.1%
[6]
  growth: 107%
[7]
  growth: 105%
[8]
  growth: 99.6%

## O=C1/C(=C\C(Cl)=C/c2ccc([N+](=O)[O-])cc2)SC(=S)N1CCc1ccc(O)cc1
[1]
  growth: -36.4% (active)
[2]
  growth: -51.8% (active)
[3]
  growth: -1.96% (active)
[4]
  growth: -30.1% (active)
[5]
  growth: -73.4% (active)
[6]
  growth: -77.2% (active)
[7]
  growth: -92.3% (active)
[8]
  growth: -50.5% (active)

## C=C(C)[C@@H]1CC[C@]2(C)[C@H](CC[C@@H]3[C@H]4[C@H]5OC[C@@]4(CCC5(C)C)CC[C@]32C)[C@@]1(C)CCCN
[1]
  growth: 23%
[2]
  growth: 93.8%
[3]
  growth: 49.2%
[4]
  growth: -45.1% (active)
[5]
  growth: 0.266% (active)
[6]
  growth: 4.71% (active)
[7]
  growth: -68.4% (active)
[8]
  growth: 23.9%

## Cn1cc(-c2csc(-c3cn(C(=O)OC(C)(C)C)c4ccc(Br)cc34)n2)c2cccnc21
[1]
  growth: 74.3%
[2]
  growth: 103%
[3]
  growth: 102%
[4]
  growth: 90.4%
[5]
  growth: 81.5%
[6]
  growth: 67.4%
[7]
  growth: 101%
[8]
  growth: 101%

## O=C(N/N=C/c1ccccc1SSc1ccccc1/C=N/NC(=O)c1ccccc1)c1ccccc1
[1]
  growth: 43.6%
[2]
  growth: 30.1%
[3]
  growth: 46.1%
[4]
  growth: 41.6%
[5]
  growth: 10.1%
[6]
  growth: 24.6%
[7]
  growth: 55.6%
[8]
  growth: 36.4%

## COC(=O)[C@@H]1[C@H]2C[C@H]3c4[nH]c5cc(OC)ccc5c4CCN3C[C@@H]2C[C@H](OC(=O)/C=C/c2ccnc(OC)c2)[C@H]1OC
[1]
  growth: 67.1%
[2]
  growth: 81.2%
[3]
  growth: 97.5%
[4]
  growth: 98.3%
[5]
  growth: 72.6%
[6]
  growth: 73.4%
[7]
  growth: 105%
[8]
  growth: 98.8%

## Cc1csc(Nc2nc(-c3cccc(Br)c3)nc(C(Cl)(Cl)Cl)n2)n1
[1]
  growth: 13.9%
[2]
  growth: 85.4%
[3]
  growth: 65.3%
[4]
  growth: 52.6%
[5]
  growth: 28.9%
[6]
  growth: 47.7%
[7]
  growth: 16.1%
[8]
  growth: 27.7%

## Cc1ccnc2c(OCc3ccccc3)cccc12
[1]
  growth: 72.8%
[2]
  growth: 101%
[3]
  growth: 90.2%
[4]
  growth: 92%
[5]
  growth: 38.3%
[6]
  growth: 92.4%
[7]
  growth: 86.6%
[8]
  growth: 82.8%

## Brc1cnc2[nH]cc(-c3nnc(-c4ccccc4)o3)c2c1
[1]
  growth: 56.5%
[2]
  growth: 82%
[3]
  growth: 78%
[4]
  growth: 86.4%
[5]
  growth: 63.6%
[6]
  growth: 55.7%
[7]
  growth: 104%
[8]
  growth: 68.9%

## Cn1cc(-c2nc(-c3cn(C)c4ncccc34)cs2)c2ccccc21
[1]
  growth: 42%
[2]
  growth: 48.3%
[3]
  growth: -18.6% (active)
[4]
  growth: 27%
[5]
  growth: 15.9%
[6]
  growth: 14.6%
[7]
  growth: 67.4%
[8]
  growth: 22.5%

## COC(=O)[C@]12CC[C@@H](C)[C@H](C)[C@@H]1C1=CC[C@@H]3[C@@]4(C)C[C@@H](O)OC[C@](C)(C=O)C4C(=O)C[C@@]3(C)[C@]1(C)CC2 (stereo not given in full)
[1]
  growth: -4.48% (active)
[2]
  growth: -10.1% (active)
[3]
  growth: 2.15% (active)
[4]
  growth: 17%
[5]
  growth: 6.16% (active)
[6]
  growth: -44.4% (active)
[7]
  growth: 6.06% (active)
[8]
  growth: 6.15% (active)

## COc1ccc(-c2cc(-c3cccs3)n(N=O)c(=O)c2C#N)cc1
[1]
  growth: 97.4%
[2]
  growth: 104%
[3]
  growth: 125%
[4]
  growth: 112%
[5]
  growth: 95.8%
[6]
  growth: 105%
[7]
  growth: 112%
[8]
  growth: 109%

## Clc1cc(Cl)cc(Nc2ccc3c(OCCCN4CCOCC4)cccc3n2)c1
[1]
  growth: 60.4%
[2]
  growth: 72.7%
[3]
  growth: 57.4%
[4]
  growth: -41.9% (active)
[5]
  growth: 21.6%
[6]
  growth: 27.5%
[7]
  growth: 36.7%
[8]
  growth: -51.2% (active)

## C[C@H]1[C@@H]2[C@H]3CC[C@@H]4[C@@]5(C)Cc6c([nH]c7ccccc67)C(C)(C)[C@@H]5CC[C@@]4(C)[C@]3(C)CC[C@]23CO[C@]1(C)[C@@H](C(=O)/C=C/c1ccccn1)C3
[1]
  growth: 65%
[2]
  growth: 87.1%
[3]
  growth: 83.8%
[4]
  growth: 95.9%
[5]
  growth: 69.2%
[6]
  growth: 46.4%
[7]
  growth: 103%
[8]
  growth: 93.2%

## CCOc1ccc(NC(=O)c2ccoc2COc2ccccc2)cc1
[1]
  growth: 108%
[2]
  growth: 109%
[3]
  growth: 103%
[4]
  growth: 104%
[5]
  growth: 95.9%
[6]
  growth: 93.6%
[7]
  growth: 109%
[8]
  growth: 98.8%

## COc1ccc2[nH]cc(-c3nc(-c4c[nH]c5ncccc45)cs3)c2c1
[1]
  growth: 67.1%
[2]
  growth: 36.8%
[3]
  growth: 54%
[4]
  growth: 19%
[5]
  growth: 32.5%
[6]
  growth: 18.1%
[7]
  growth: 70.4%
[8]
  growth: 25.3%

— PubChem BioAssay (NCI)
